Experimental data: PubChem BioAssay (Tox21)
Records with an inconclusive call do not appear. Active and inactive are the calls of the source. Unless noted, calls follow the shape of the dose curve; as a rule, active = well fitted curve in the direction sought with a large enough effect in the repeat runs; inconclusive = weak or mixed curves; inactive = no such curve, though single readings can be large; an effect the other way counts as inactive or inconclusive.

Legend:
[1] = molecular target: Nuclear receptor subfamily 1 group I member 3 (Homo sapiens) (UniProt Q14994); test: qHTS assay to identify small molecule agonists of the constitutive androstane receptor (CAR) signaling pathway (AID 1224839);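 also: HepG2 cells stably carrying human CAR and a CYP2B6 luciferase reporter; series mostly up to about 92 µM; nearly all actives have a fitted effect of over 15% in size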
Procedure, shortened: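 In this screen, CAR-driven CYP2B6 promoter activity is measured by luminescence in HepG2-CYP2B6-hCAR cells after 24 h with test compounds and 0.75 uM PK11195 (final concentration).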

[2] = qHTS assay to identify small molecule antagonists of the estrogen related receptor signaling pathway with the pleiotropic PPARgamma coactivator (PGC) from Tox21 10K library - cell viability counter screen (AID 1224840; active = well fitted cell-killing curve with a large enough effect in the repeat runs, not every such curve was filed as active; also: nearly all actives have a fitted effect of over 40% in size)
Procedure, shortened: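 Following seeding of 2,000 PGC/ERR cells/well and 6 hours' incubation, test compounds were delivered in DMSO. The plates then sat 17.5 hours at 37 C before a fluorogenic live-cell protease reagent (CellTiter-Fluor) was read after 30 min.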

[3] = molecular target: Thyrotropin receptor (Homo sapiens) (UniProt P16473); test: qHTS assay to identify small molecule agonists of the thyroid stimulating hormone receptor (TSHR) signaling pathway (AID 1224843; calls by dose curve; also: nearly all actives have a fitted effect of over 45% in size)
Procedure, shortened: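 Steps: seed 800 TSHR-HEK293 cells per well; add test compound and hold 30 min at ambient temperature; dispense cAMP-d2 then anti-cAMP cryptate; incubate 1 h at ambient; measure fluorescence intensity.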

[4] = qHTS assay to identify small molecule agonists of the hypoxia (HIF-1) signaling pathway - cell viability counter screen (AID 1224844; calls by dose curve; also: nearly all actives have a fitted effect of over 50% in size)
Procedure, shortened: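 Cells (HRE-bla ME-180, 2,000 per well) sat 5 hrs at 37C, got compound for 17 hrs, were read for CCF4-AM FRET, and were finally lysed with CellTiter-Glo for a 30 min room-temperature luminescence read.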

[5] = qHTS assay to identify small molecule agonists of H2AX (AID 1224845; active = well fitted activation curve with a large enough effect in the signal ratio in the repeat runs, not every such curve was filed as active; the % refers to the signal ratio)
Procedure, shortened: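 Wild-type CHO-K1 cells, plated overnight, exposed 3hr at 37C to 15 concentrations (0.76% DMSO final). Lysed, then HTRF anti-pH2AX (S139) cryptate and anti-H2AX-d2 antibodies, 24 hr room temperature; 665/620 nm emission read.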

[6] = qHTS assay to identify small molecule agonists of the hypoxia (HIF-1) signaling pathway (AID 1224846; active = well fitted activation curve with a large enough effect in the signal ratio in the repeat runs, not every such curve was filed as active; the % refers to the signal ratio)
Procedure, shortened: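 A low-serum medium (0.5% dialyzed FBS) holding 2,000 HRE-bla ME-180 cells per well is preincubated for 5 hrs, dosed with compounds by pintool, and kept a further 17 hrs at 37C, 5% CO2 before CCF4-AM FRET detection of beta-lactamase.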

[7] = qHTS assay to identify small molecule agonists of H2AX - cell viability counter screen (AID 1224847; calls by dose curve; also: top concentration of the series differs between compounds; nearly all actives have a fitted effect of over 30% in size)
Procedure, shortened: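 Read-out: CellTiter-Glo luminescence, 30 min RT. Cells: wild-type CHO-K1, 1000/well, 10% FBS, plated overnight at 37C. Treatment: 15 concentrations, 3 hr, 37C, 0.76% DMSO.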

[8] = qHTS RealTime-Glo MT Cell Viability Assay in HepG2 cells - 24 hour (AID 1224867); also: nearly all actives have a fitted effect of over 50% in size
Procedure, shortened: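 qHTS, HepG2, 600 cells/well, RealTime-Glo (NanoLuc + prosubstrate) added with cells; 5 h preincubation; DMSO compound addition; 37 C; luminescence at 0/8/16/24/32/40 h.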

[9] = qHTS RealTime-Glo MT Cell Viability Assay in HEK293 cells - 32 hour (AID 1224868); also: top concentration of the series differs between compounds; nearly all actives have a fitted effect of over 50% in size
Procedure, shortened: (§1)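 Assay medium contained NanoLuc luciferase plus cell-permeant prosubstrate, added with HEK293 cells at 600 cells/well. After 5 h at 37 C/5% CO2 compounds were added; plates stayed at 37 C for 40 h with serial luminescence reads.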

[10] = A CellTox Green Cytotoxicity Assay to monitor cytotoxicity in HEK293 cells - 0 hour (AID 1224869); also: nearly all actives have a fitted effect of over 50% in size
Procedure, shortened: (§2)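 Fluorescence intensity, read at 0, 8, 16, 24, 32 and 40 h of compound treatment, reflected dye binding to DNA of dead HEK293 cells; compounds (23 nL, DMSO) were added 5 h after plating cells with reagent.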

[11] = qHTS RealTime-Glo MT Cell Viability Assay in HepG2 cells - 40 hour (AID 1224870); also: nearly all actives have a fitted effect of over 50% in size
Procedure, shortened: (§3)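 HepG2 cells (600/well) mixed with RealTime-Glo MT reagent, settled 5 h at 37 C/5% CO2 before compound addition. Nonlytic NanoLuc luminescence from viable-cell prosubstrate reduction read repeatedly during 40 h treatment at 37 C.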

[12] = A CellTox Green Cytotoxicity Assay to monitor cytotoxicity in HEK293 cells - 40 hour (AID 1224871); also: nearly all actives have a fitted effect of over 45% in size
Procedure, shortened: as §2

[13] = qHTS RealTime-Glo MT Cell Viability Assay in HEK293 cells - 16 hour (AID 1224872)
Procedure, shortened: as §1

[14] = qHTS RealTime-Glo MT Cell Viability Assay in HepG2 cells - 8 hour (AID 1224873); also: nearly all actives have a fitted effect of over 55% in size
Procedure, shortened: as §3

[15] = qHTS RealTime-Glo MT Cell Viability Assay in HEK293 cells - 40 hour (AID 1224874); settings: RealTime-Glo luminescence; max response: stronger effect = lower value; also: nearly all actives have a fitted effect of over 50% in size
Procedure, shortened: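 Viable HEK293 cells reduce a cell-permeant prosubstrate; the product diffuses out and is consumed by NanoLuc in the medium to give light. Compounds went in after a 5 h incubation and plates were read over the treatment course.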

[16] = A CellTox Green Cytotoxicity Assay to monitor cytotoxicity in HEK293 cells - 24 hour (AID 1224875); also: series mostly up to about 77 µM; nearly all actives have a fitted effect of over 45% in size
Procedure, shortened: as §2
% is scaled to controls: 0 for no effect and ±100 for the full control effect.

Nuclear receptor subfamily 1 group I member 3 (Homo sapiens), sequence (Q14994 whole entry, looked up): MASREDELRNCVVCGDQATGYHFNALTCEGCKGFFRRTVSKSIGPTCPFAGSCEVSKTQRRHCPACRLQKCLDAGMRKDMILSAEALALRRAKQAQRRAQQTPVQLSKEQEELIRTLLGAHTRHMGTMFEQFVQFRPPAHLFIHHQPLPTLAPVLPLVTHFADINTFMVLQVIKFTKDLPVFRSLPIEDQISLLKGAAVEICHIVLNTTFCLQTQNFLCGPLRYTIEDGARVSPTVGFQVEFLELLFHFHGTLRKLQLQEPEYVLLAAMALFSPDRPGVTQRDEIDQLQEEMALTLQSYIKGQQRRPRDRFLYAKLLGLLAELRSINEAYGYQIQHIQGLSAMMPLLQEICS
Thyrotropin receptor (Homo sapiens), sequence (P16473 whole entry, looked up): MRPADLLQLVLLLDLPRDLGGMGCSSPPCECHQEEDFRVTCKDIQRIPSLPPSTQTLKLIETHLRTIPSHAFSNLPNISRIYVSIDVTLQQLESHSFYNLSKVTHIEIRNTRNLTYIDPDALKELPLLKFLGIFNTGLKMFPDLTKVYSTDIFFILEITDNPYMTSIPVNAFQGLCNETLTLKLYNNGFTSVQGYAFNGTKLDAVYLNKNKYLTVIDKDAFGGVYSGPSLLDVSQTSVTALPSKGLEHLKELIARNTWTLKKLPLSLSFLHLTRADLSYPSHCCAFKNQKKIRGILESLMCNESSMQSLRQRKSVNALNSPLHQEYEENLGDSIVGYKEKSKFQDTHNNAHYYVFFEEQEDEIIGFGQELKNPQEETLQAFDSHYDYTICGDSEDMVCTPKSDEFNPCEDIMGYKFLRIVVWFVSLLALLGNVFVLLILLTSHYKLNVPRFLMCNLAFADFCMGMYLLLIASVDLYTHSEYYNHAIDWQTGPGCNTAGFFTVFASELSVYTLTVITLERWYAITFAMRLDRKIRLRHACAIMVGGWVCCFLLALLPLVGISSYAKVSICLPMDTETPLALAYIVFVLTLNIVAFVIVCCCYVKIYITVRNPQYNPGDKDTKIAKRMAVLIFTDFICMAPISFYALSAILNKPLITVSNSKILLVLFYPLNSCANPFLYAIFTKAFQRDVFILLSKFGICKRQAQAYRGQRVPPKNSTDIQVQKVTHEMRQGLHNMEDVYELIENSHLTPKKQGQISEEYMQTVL

CCCc1ccc(O)cc1
inactive: Potency [1] | outcome [2] | outcome [3] | outcome [4] | outcome [5] | outcome [6] | outcome [7] | outcome [8] | Potency [9] | Potency [10] | outcome [11] | Potency [12] | Potency [13] | outcome [14] | max response [15] 6.55% | Potency [16]

C=CCN1C[C@H](C(=O)N(CCCN(C)C)C(=O)NCC)C[C@@H]2c3cccc4[nH]cc(c34)C[C@H]21
inactive: Potency [1] | outcome [2] | outcome [3] | outcome [4] | outcome [5] | outcome [6] | outcome [7] | outcome [8] | Potency [9] | Potency [10] | outcome [11] | Potency [12] | Potency [13] | max response [15] 0.226% | Potency [16]

O=C(CN1CCNCC1)NC1CCCCC1
inactive: Potency [1] | outcome [2] | outcome [3] | outcome [4] | outcome [5] | outcome [6] | outcome [7] | outcome [8] | Potency [9] | Potency [10] | outcome [11] | Potency [12] | Potency [13] | outcome [14] | max response [15] 0.0212% | Potency [16]

N[C@@H](Cc1ccc(O)cc1)C(=O)O
inactive: activation [1] -2.78% [at 8.39 µM] | viability change, negative = cytotoxic [2] 3.49% [at 8.39 µM] | activation [3] 8.55% [at 8.39 µM] | activity change, negative = cytotoxicity [4] 2.31% [at 6.97 µM] | activation (H2AX phosphorylation) [5] 0.078% [at 14 µM] | activation [6] -0.522% [at 7.01 µM] | activity change, negative = cytotoxicity [7] 5.12% [at 14 µM] | activity change, negative = cytotoxicity [8] -0.685% [at 6.97 µM] | activity change, negative = cytotoxic [9] -0.171% [at 6.97 µM] | cytotoxicity [10] 1.14% [at 6.97 µM] | activity change, negative = cytotoxic [11] 1.47% [at 6.97 µM] | cytotoxicity increase [12] -0.009% [at 6.97 µM] | activity change, negative = cytotoxicity [13] 0.747% [at 6.97 µM] | viability change, negative = cytotoxic [14] 0.728% [at 6.97 µM] | max response [15] -1.3% | activity change [16] 2.02% [at 6.97 µM, stronger effect = higher value]

CC(=O)OCC(=O)Nc1cc(C#N)cc(NC(=O)COC(C)=O)c1Cl
inactive: Potency [1] | outcome [2] | outcome [3] | outcome [4] | outcome [5] | outcome [6] | outcome [7] | outcome [8] | Potency [9] | Potency [10] | outcome [11] | Potency [12] | Potency [13] | outcome [14] | max response [15] 0.686% | Potency [16]

COS(=O)(=O)O
inactive: Potency [1] | outcome [2] | outcome [3] | outcome [4] | outcome [5] | outcome [6] | outcome [7] | outcome [8] | Potency [9] | Potency [10] | outcome [11] | Potency [12] | Potency [13] | outcome [14] | max response [15] -1.57% | Potency [16]

CC(=O)CC(=O)OC(C)(C)C
inactive: Potency [1] | outcome [2] | outcome [3] | outcome [4] | outcome [5] | outcome [6] | outcome [7] | outcome [8] | Potency [9] | Potency [10] | outcome [11] | Potency [12] | Potency [13] | outcome [14] | max response [15] 1.26% | Potency [16]

C=Cc1ccc(C(C)(C)C)cc1
inactive: Potency [1] | outcome [2] | outcome [3] | outcome [4] | outcome [5] | outcome [6] | outcome [7] | outcome [8] | Potency [9] | Potency [10] | outcome [11] | Potency [12] | Potency [13] | outcome [14] | max response [15] -0.639% | Potency [16]

CC(C)NCC(O)c1ccc2ccccc2c1 (stereo unspecified)
inactive: Potency [1] | outcome [2] | outcome [3] | outcome [4] | outcome [5] | outcome [6] | outcome [7] | outcome [8] | Potency [9] | Potency [10] | outcome [11] | Potency [12] | Potency [13] | outcome [14] | max response [15] -5.31% | Potency [16]

O=C1CCC(=O)N1Cl
inactive: Potency [1] | outcome [2] | outcome [3] | outcome [4] | outcome [5] | outcome [6] | outcome [7] | outcome [8] | Potency [9] | Potency [10] | outcome [11] | Potency [12] | Potency [13] | max response [15] 7.58% | Potency [16]

CCCCSCCCC
inactive: Potency [1] | outcome [2] | outcome [3] | outcome [4] | outcome [5] | outcome [6] | outcome [7] | outcome [8] | Potency [9] | Potency [10] | outcome [11] | Potency [12] | Potency [13] | outcome [14] | max response [15] 1.22% | Potency [16]

CCC(=O)Oc1ccc2c(c1)CC[C@@H]1[C@@H]2CC[C@@]2(C)[C@H]1C[C@@H](OC(=O)CC)[C@@H]2OC(=O)CC
inactive: Potency [1] | outcome [2] | outcome [3] | outcome [4] | outcome [5] | outcome [6] | outcome [7] | outcome [8] | Potency [9] | Potency [10] | outcome [11] | Potency [12] | Potency [13] | outcome [14] | max response [15] -0.818% | Potency [16]

CC/C(C)=N\O[Si](C)(O/N=C(\C)CC)O/N=C(\C)CC
inactive: Potency [1] | outcome [2] | outcome [3] | outcome [4] | outcome [5] | outcome [6] | outcome [7] | outcome [8] | Potency [9] | Potency [10] | outcome [11] | Potency [12] | Potency [13] | outcome [14] | max response [15] -3.49% | Potency [16]

CCOC(CN1CCN(CC(C)C(=O)c2ccccc2)CC1)c1ccccc1 (stereo unspecified)
inactive: activation [1] -1.5% [at 19 µM] | viability change, negative = cytotoxic [2] -2.82% [at 19 µM] | activation [3] -4.32% [at 19 µM] | activity change, negative = cytotoxicity [4] 0.0048% [at 15.8 µM] | activation (H2AX phosphorylation) [5] -1.86% [at 31.6 µM] | activation [6] 1.68% [at 15.8 µM] | activity change, negative = cytotoxicity [7] -1.65% [at 31.6 µM] | activity change, negative = cytotoxicity [8] -0.414% [at 15.8 µM] | activity change, negative = cytotoxic [9] -29.5% [at 15.8 µM] | cytotoxicity [10] -3.29% [at 15.8 µM] | activity change, negative = cytotoxic [11] 0.0501% [at 15.8 µM] | cytotoxicity increase [12] -2.53% [at 15.8 µM] | viability change, negative = cytotoxic [14] -2.57% [at 15.8 µM] | max response [15] -27.6% | activity change [16] -4.62% [at 15.8 µM, stronger effect = higher value]
